Reference: the supplement of paper PMC12808144
A number with no mark means an inactive call.

tested on: Mel-DCC-11-R; test: cell viability relative to DMSO control (fraction of DMSO control); higher = less cytotoxic, active = 0.8 or less; conditions: 1 µM; 120 h; vemurafenib co-treatment 0 µM
Outline: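 Three cell types were screened against 315 approved anti-cancer drugs from TargetMol, acoustically pre-spotted in 384-well plates at 1 µM in duplicate over 120 h: NHEM-hTERT immortalized melanocytes (2500/well), patient-derived Mel-DCC-11 and its resistant subline Mel-DCC-11-R (both 1500/well), all in 40 µl per well. The subline was tested alone and with 8 µM of its selecting drug. Viability, measured by luminescence, was normalised to vehicle controls and averaged across duplicates, with ATPlite 1step as the readout.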

| SMILES | cell viability |
| --- | --- |
| C#Cc1cccc(Nc2ncnc3cc(OCCOC)c(OCCOC)cc23)c1 [Erlotinib] | 1.03 |
| N.N.O=C([O-])C[O-].[Pt+2] [Nedaplatin] | 1 |
| S=c1nc[nH]c2nc[nH]c12 [Mercaptopurine] | 0.876 |
| C=CC(=O)Nc1cccc(Nc2nc(Nc3ccc(N4CCN(C(C)=O)CC4)cc3OC)ncc2C(F)(F)F)c1 [Rociletinib] | 0.855 |
| CC(/C=C/C=C(\C)C(=O)O[C@@H]1O[C@H](CO[C@@H]2O[C@H](CO)[C@@H](O)[C@H](O)[C@H]2O)[C@@H](O)[C@H](O)[C@H]1O)=C\C=C\C=C(C)\C=C\C=C(/C)C(=O)O[C@@H]1O[C@H](CO[C@@H]2O[C@H](CO)[C@@H](O)[C@H](O)[C@H]2O)[C@@H](O)[C@H](O)[C@H]1O [Crocin] | 0.985 |
| Nc1nc(=O)c2c([nH]1)NCC(CNc1ccc(C(=O)N[C@@H](CCC(=O)[O-])C(=O)[O-])cc1)N2C=O.[Ca+2] (stereo partly specified) [Calcium folinate] | 1.68 |
| O=c1ccn([C@@H]2O[C@H](CO)[C@@H](O)[C@H]2O)c(=O)[nH]1 [Uridine] | 0.931 |
| CC[C@]1(O)C[C@H]2CN(CCc3c([nH]c4ccccc34)[C@@](C(=O)OC)(c3cc4c(cc3OC)N(C=O)[C@H]3[C@@](O)(C(=O)OC)[C@H](OC(C)=O)[C@]5(CC)C=CCN6CC[C@]43[C@@H]65)C2)C1.O=S(=O)(O)O [Vincristine sulfate] | 0.455 (active) |
| NC(=O)NO [Hydroxyurea] | 1.09 |
| CC1(C)O[C@H]2CC(=O)OC[C@]23[C@H]2CC[C@@]4(C)[C@H](c5ccoc5)OC(=O)[C@H]5O[C@]54[C@]2(C)C(=O)C[C@@H]13 [Limonin] | 0.857 |
| Nc1ccn([C@@H]2O[C@H](CO)[C@@H](O)[C@@H]2O)c(=O)n1 [Cytarabine] | 0.654 (active) |
| CO[C@H]1C(=O)[C@]2(C)[C@@H](OC)C[C@H]3OC[C@@]3(OC(C)=O)[C@H]2[C@H](OC(=O)c2ccccc2)[C@]2(O)C[C@H](OC(=O)[C@H](O)[C@@H](NC(=O)OC(C)(C)C)c3ccccc3)C(C)=C1C2(C)C [Cabazitaxel] | 1.04 |
| CCCCc1nc2cc(/C=C/C(=O)NO)ccc2n1CCN(CC)CC [Pracinostat] | 0.699 (active) |
| CNNCc1ccc(C(=O)NC(C)C)cc1.Cl [Procarbazine hydrochloride] | 1.04 |
| Nc1nc(=O)c2c([nH]1)NC[C@H](CNc1ccc(C(=O)N[C@@H](CCC(=O)[O-])C(=O)[O-])cc1)N2C=O.[Ca+2] [Calcium Levofolinate] | 1.8 |
| COC(=O)c1cc(OC)c2c(c1-c1c(CO)cc(OC)c3c1OCO3)OCO2 [Bicyclol] | 0.998 |
| O=C(Nc1c(Cl)cncc1Cl)c1ccc(OC(F)F)c(OCC2CC2)c1 [Roflumilast] | 1.15 |
| CCc1ccc(CCOc2ccc(CC3SC(=O)NC3=O)cc2)nc1.Cl (stereo unspecified) [Pioglitazone hydrochloride] | 0.921 |
| C.CCN(CC)CCCC(C)Nc1ccnc2cc(Cl)ccc12.O=P(O)(O)O.O=P(O)(O)O (stereo unspecified) [Chloroquine diphosphate] | 0.913 |
| CN(C)c1nc(N(C)C)nc(N(C)C)n1 [Altretamine] | 0.973 |
| CN(Cc1cnc2nc(N)nc(N)c2n1)c1ccc(C(=O)N[C@@H](CCC(=O)O)C(=O)O)cc1 [Methotrexate] | 0.993 |
| Nc1ccccc1NC(=O)c1ccc(CNc2nccc(-c3cccnc3)n2)cc1 [Mocetinostat] | 0.558 (active) |
| COc1cc2nccc(Oc3ccc(NC(=O)Nc4cc(C)on4)c(Cl)c3)c2cc1OC [Tivozanib] | 1.08 |
| Cc1nc(Nc2ncc(C(=O)Nc3c(C)cccc3Cl)s2)cc(N2CCN(CCO)CC2)n1 [Dasatinib] | 1.59 |
| COc1cc2nccc(Oc3ccc(NC(=O)C4(C(=O)Nc5ccc(F)cc5)CC4)cc3)c2cc1OC.O=C(O)C[C@H](O)C(=O)O | 1.05 |
| CC[C@@H](CO)NCCN[C@@H](CC)CO.Cl.Cl [Ethambutol dihydrochloride] | 0.965 |
